Laboratory results reported in PubChem BioAssay AID1159580 (chemical genetic matrix, 2015).
Screen size: about 5,500 compounds; about 2,000 (36%) were called active. Not shown: some 18% with an inconclusive outcome. Rule as the data show it: active = normalized growth mostly below about 0.91 (no sharp cut-off); inconclusive = no clear call, values can overlap the other calls; inactive = mostly above about 0.92. The list shows a part of the results.

Assay: chemical genetic growth profiling, strain panel (AID 1159580);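 also: tested at 20 µM; growth read once vehicle control cultures reached saturation at 30 °C; 1 = growth at the plate median or of vehicle wells; lower values mean less growth of the strain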
Conditions: S. cerevisiae deletion strains, growth OD

Measured: normalized growth

CCCC[C@@]1(C2CCCC2)Cc2cc(OCC(=O)O)c(Cl)c(Cl)c2C1=O
inactive: locus YAL013W, strain DEP1, stronger effect = lower value 1.02 | locus YAL040C, strain CLN3, stronger effect = lower value 1 | locus YCL061C, strain MRC1 (second series), stronger effect = lower value 1 | locus YDR363W, strain ESC2, stronger effect = lower value 0.989 | locus YER002W, strain NOP16, stronger effect = lower value 1.05 | locus YGR078C, strain PAC10, stronger effect = lower value 1.02 | locus YGR229C, strain SMI1, stronger effect = lower value 1.03 | locus YMR263W, strain SAP30, stronger effect = lower value 1 | locus YNL153C, strain GIM3, stronger effect = lower value 1.01 | locus YNL175C, strain NOP13, stronger effect = lower value 0.986 | locus YNL197C, strain WHI3, stronger effect = lower value 0.959 | locus YNL224C, strain SQS1, stronger effect = lower value 0.989 | locus YOR083W, strain WHI5 (second series), stronger effect = lower value 1 | locus YPL241C, strain CIN2, stronger effect = lower value 1
